The values below come from PubChem BioAssay AID1220 (Sanford-Burnham Center for Chemical Genomics, 2008).

About 1,300 (0.68%) of roughly 190,000 compounds were called active. This excerpt belongs to a sample that is enriched for actives. Unmarked numbers belong to inactive results. Cut-off read from the data, not from the text of the source: active = inhibition above about 50%; inactive = the rest.

The target of this assay is Mannose-6-phosphate isomerase (Homo sapiens) (UniProt P34949). The assay can be described thus: human PMI inhibitors, high substrate, primary screen, biochemical, fluorescence intensity, high mannose 6-phosphate (AID 1220). The settings on record: recombinant PMI enzyme, coupled fluorescence intensity; at 20 µM; active compounds read high.
Sequence of Mannose-6-phosphate isomerase (Homo sapiens) (P34949 whole entry, looked up): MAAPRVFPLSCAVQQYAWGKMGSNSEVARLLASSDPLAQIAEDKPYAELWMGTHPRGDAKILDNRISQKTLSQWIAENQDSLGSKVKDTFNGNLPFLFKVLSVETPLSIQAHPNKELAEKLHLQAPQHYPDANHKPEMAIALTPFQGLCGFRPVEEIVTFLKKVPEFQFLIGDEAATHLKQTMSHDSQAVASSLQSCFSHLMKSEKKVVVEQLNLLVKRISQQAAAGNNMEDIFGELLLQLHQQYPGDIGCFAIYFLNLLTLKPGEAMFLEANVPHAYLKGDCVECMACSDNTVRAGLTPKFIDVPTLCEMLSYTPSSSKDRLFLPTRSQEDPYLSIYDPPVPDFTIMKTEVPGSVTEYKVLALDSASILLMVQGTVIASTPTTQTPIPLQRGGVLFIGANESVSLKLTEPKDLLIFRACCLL
As a reminder, the inhibition is the change of the read-out against control, counted positive when it falls. As for `CCc1ccc(O)c(N=Cc2cccc(C)c2O)c1`, the inhibition was 17.4%. As to `COc1ccc(C(=O)/C=C/c2ccccc2)c(OC)c1`, the inhibition was 1.9%. For the compound `Cc1cc(C)nc(N2N=C(c3ccccc3)CC2=O)n1`, the inhibition is 26.8%. In the case of `COc1ccc(CNC(=O)c2ccc(C(C)C)cc2)cc1`, the inhibition is 12.3%.

As to `Cc1nn(-c2cccc(Cl)c2)c(Cl)c1/C=N/NC(=O)c1cccnc1`, the inhibition is 55.5% (active). Take `CNC[C@H](O)c1ccc(O)c(O)c1`: the inhibition is 59% (active).

Regarding `Cc1nn(-c2ccccc2)c2[nH]c(=O)c(CNc3ccc4c(c3)OCCO4)cc12`, the inhibition was 54.2% (active). As for `COc1ccc(N2CC(NC(=O)NCC(C)C)CC2=O)cc1` (stereo not drawn), the inhibition is 7.2%.

Consider `N#CC1=C2SCN(Cc3ccccc3)CN2C(=O)CC1c1ccccc1F` (stereo not drawn), for which the inhibition was 52.1% (active). The result for `Cc1cccc(NC2=C/C(=N/S(=O)(=O)c3cccs3)c3ccccc3C2=O)c1` reads 56.8% (active); that for `CCOC(=O)c1nn(-c2ccccc2)c(=O)c2c(NC(C)=O)scc12`, 0%.

Turning to `CCOc1cc(-c2c(C#N)c(N)nc3c2CCCC3)ccc1O`, the inhibition was 12.6%. As to `Cc1ccc(SC(C)C(=O)NCc2ccncc2)cc1` (stereo not drawn), the inhibition was 11.4%. For the compound `COC(=O)C1=C(C)OC(N)=C(C#N)C1c1ccccc1` (stereo not drawn), the inhibition is -8.8%. For `CC1CC(C)(C)Nc2ccc(OC(=O)c3ccco3)cc21` (stereo not drawn), the inhibition was 25.5%. The result for `Oc1ccc2ccccc2c1CN1CCN(c2ccccc2)CC1` reads -35.5%; that for `CCN(Cc1cc(=O)n2ccsc2n1)c1cccc2ccccc12`, 67.3% (active); that for `COc1ccc(C(=O)C2C(c3ccc(-c4ccccc4[N+](=O)[O-])o3)NC(=O)NC2(O)C(F)(F)F)cc1` (stereo not drawn), 43.4%.

For `CCN(CC)c1ccc(NC(=O)c2ccccc2F)cc1S(=O)(=O)Nc1ccccc1OC`, the inhibition is -13.8%.

Consider `c1coc(C2=Nc3cccc4cccc(c34)N2)c1`, for which the inhibition was 63.6% (active).

For `CCOc1ccc(CNC(=O)CCc2cn(Cc3ccccc3)c3ccccc23)cc1`, the inhibition was 0.6%. As to `O=C(COC(=O)c1cccs1)Nc1cc(S(=O)(=O)N2CCOCC2)ccc1Cl`, the inhibition was -2.3%. As to `O=c1cc(Nc2ccc3c(c2)OCCO3)[nH]c(=O)n1-c1ccc(Br)cc1`, the inhibition was 57.5% (active). Consider `COC(=O)c1cccc(C(=O)Nc2ccc(F)cc2)n1`, for which the inhibition was 2.8%. For the compound `O=C(O)c1ccc2c(c1)CCC2`, the inhibition is 0.1%. On to `COc1ccc(CN2CCN(Cc3csc(C(C)=O)c3)CC2CCO)c(C)c1C` (stereo not drawn), for which the inhibition was -1.9%. As to `CC(=O)Oc1c(C)cc(O)c2ccccc12`, the inhibition was 19.2%. `CCC(=O)c1ccc(OCC(O)CN2CCOCC2)cc1` (stereo not drawn): the inhibition was 6.8%. `Cc1cc(C)n(-c2cc(C(=O)O)cc(C(=O)O)c2)n1`: the inhibition is -12.4%. As to `COc1ccc(C(C(=O)NC2CCCC2)N(Cc2ccccc2)C(=O)c2nsc(Cl)c2Cl)cc1` (stereo not drawn), the inhibition was 21.1%. The result for `Cc1ccn2cc(C(=O)Nc3nnc(C)s3)nc2c1` reads 51.4% (active); that for `CC(=O)OCCCNc1cc(Sc2ccc(C)cc2)c2nonc2c1[N+](=O)[O-]`, 45.7%. Consider `NS(=O)(=O)c1ccc(CCNC(=O)COC(=O)/C=C/c2ccc(Cl)cc2)cc1`, for which the inhibition is 0.2%.

As for `Cc1c2c(c(C)n1C)C(C(=O)NC1CCCCC1)N(Cc1ccccc1)C2=O` (stereo not drawn), the inhibition was -4.7%.

For `Cc1cccc(/C=N/NC(=O)C(C)Nc2cccc3ccccc23)n1` (stereo not drawn), the inhibition was -72.3%. For `O=c1[nH]c2ccccc2c(O)c1-c1cc2ccccc2oc1=O`, the inhibition is -2.4%. For the compound `CCn1cc(S(=O)(=O)CC(=O)Nc2ccc(C)cc2)c2ccccc21`, the inhibition was -0.5%.

With `COc1ccc2c(c1)CC/C(=C\c1ccc(OC)c(Cn3cccn3)c1)C2=O`, the inhibition was 21.7%.
